From PubChem BioAssay
POLK inh = DNA polymerase kappa (human) inhibition | purified Pol kappa, fluorescent DNA synthesis assay, 10 min | Potency, µM (doses to about 107 µM), actives largely listed as inhibitors | 0.53% of 400,000 active | AID 588579
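10 nM Pol kappa was preincubated with compounds for 15 min at room temperature. Reaction started with 50 nM (final) substrate. Fluorescence read kinetically at 0 and 10 min.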
Pol iota inh = blocks human DNA polymerase iota activity. Q9UNA4. Pol iota fluorescent replication assay, 10 min. Potency, µM (titrated, usually from 115 µM), usual class: inhibitors. 1% of 390,000 active
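Pol iota at 10 nM preincubated 15 min with compounds at room temperature; reaction started with fluorescent substrate, 50 nM final. Fluorescence read kinetically at 0 and 10 min; buffer-only wells as negative control.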
POLB inh = DNA polymerase beta (human) inhibition; P06746; Pol beta primer extension/strand displacement, fluorescence kinetic; Potency, µM (titrated, usually from 114 µM), actives largely listed as inhibitors; 1.3% of 340,000 active; AID 485314
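Preincubation: enzyme (10 nM) with compound, 15 min, RT. Reaction: substrate added to 50 nM final. Reads: 0 and 10 min. Analysis: normalized, Hill fit.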
POLH inh = DNA polymerase eta (human) inhibition; 1.2% of 390,000 active; Q9Y253; recombinant Pol eta, fluorescent DNA replication assay; Potency, µM (doses to about 114 µM), hits mostly inhibitors; AID 588591
Target sequence (Q9Y253 whole entry, looked up): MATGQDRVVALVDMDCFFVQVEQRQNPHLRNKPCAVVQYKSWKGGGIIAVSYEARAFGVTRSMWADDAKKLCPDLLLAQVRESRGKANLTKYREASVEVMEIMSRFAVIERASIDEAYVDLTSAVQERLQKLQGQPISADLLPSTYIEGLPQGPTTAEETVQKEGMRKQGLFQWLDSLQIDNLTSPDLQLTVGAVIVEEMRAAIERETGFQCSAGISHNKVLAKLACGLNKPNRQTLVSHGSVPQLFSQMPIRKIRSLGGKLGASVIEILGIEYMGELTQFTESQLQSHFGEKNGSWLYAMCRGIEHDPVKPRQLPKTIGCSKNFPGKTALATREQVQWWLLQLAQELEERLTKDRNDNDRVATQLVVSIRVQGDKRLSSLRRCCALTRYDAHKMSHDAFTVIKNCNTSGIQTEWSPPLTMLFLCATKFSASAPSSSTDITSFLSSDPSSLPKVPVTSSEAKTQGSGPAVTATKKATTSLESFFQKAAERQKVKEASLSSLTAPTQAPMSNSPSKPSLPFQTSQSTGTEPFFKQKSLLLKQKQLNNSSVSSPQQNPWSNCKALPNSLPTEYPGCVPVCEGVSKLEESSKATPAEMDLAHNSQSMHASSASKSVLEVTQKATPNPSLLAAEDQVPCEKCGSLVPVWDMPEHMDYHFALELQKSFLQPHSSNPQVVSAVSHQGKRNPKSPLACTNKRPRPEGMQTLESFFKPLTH
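Fluorescent replication assay: 50 nM final substrate added after a 15 min room-temperature compound preincubation with 10 nM enzyme. Signal taken at 0 min and again at 10 min.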
TDP1 block = blocks human tyrosyl-DNA phosphodiesterase 1. AID 485290. recombinant TDP1, AlphaScreen DNA substrate cleavage. 0.28% of 350,000 active. Potency, µM (titrated, usually from 130 µM), actives largely listed as inhibitors; note: nearly all actives have a fitted effect of over 40% in size
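Signal: AlphaScreen proximity between streptavidin donor and anti-FITC acceptor beads on intact substrate. Reaction: Tdp1 1 nM, substrate 15 nM final, 5 min RT after 15 min compound preincubation.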
TbPGK inh = TbPGK inhibition, hit validation; shares compounds with POLK inh; TbPGK coupled GAPDH assay, Kinase-Glo luminescence; Potency, µM (top dose mostly 57.5 µM), hits mostly inhibitors; 79% of 500 active; AID 686980; note: nearly all actives have a fitted effect of over 65% in size
POLI cherry-pick = Confirm cherry-picked inhibitors of human polymerase iota; 77% of 1,500 active; Potency, µM, hits mostly inhibitors; Pol iota primer extension, TAMRA/BHQ fluorescence; shares compounds with POLK inh
Each line names hits and unclear results; the compound was inactive in the other large screens (follow-up assays come after a bar, where shown). Hits are enriched below; roughly 2.4% of the tested compounds scored in any of these assays. Calls come from the whole dose curve; as a rule, active = well fitted curve in the direction sought with a large enough effect; inconclusive = small, poorly fitted or top-dose-only effect, or another doubt; inactive = no such curve, though single readings can be large; an effect the other way counts as inactive or inconclusive.

CC(=O)Nc1ccc(N/C=C/C(=O)c2ccco2)cc1	POLH inh inconclusive
O=C(CCCN1C(=O)/C(=C\c2cccs2)SC1=S)Nc1ccc(C(=O)O)cc1	Pol iota inh inconclusive
O=C(CCc1ccc(S(=O)(=O)N2CCOCC2)cc1)N/N=C/c1ccc(O)c(O)c1O	POLK inh 8.91µM, Pol iota inh 2.82µM, POLB inh 12.6µM, POLH inh inconclusive | POLI cherry-pick inconclusive
CC(=O)Nc1ccc(S(=O)(=O)N2CCC(N3CCN(Cc4ccc(C)cc4)C(=O)C3=O)CC2)cc1	Pol iota inh 79µM, POLB inh 45µM, POLH inh inconclusive | POLI cherry-pick inconclusive
O=C(CSc1nnc(-c2ccncc2)n1Cc1ccccc1)NC1CCCCC1	none (no result: TDP1 block)
O=C(Nc1ccc(Cc2ccc(NC(=O)Nc3cccnc3)cc2)cc1)Nc1cccnc1	POLH inh 44.7µM (no result: POLK inh, Pol iota inh, POLB inh, TDP1 block) | POLI cherry-pick inconclusive
CCc1ccccc1NC(=O)CN1C(=O)CCSc2ccc(S(=O)(=O)N3CCCC3)cc21	none
C/C(=N\NC(=O)c1cccc([N+](=O)[O-])c1)c1ccco1	Pol iota inh inconclusive
CCOc1ccc(NC(=O)CSc2nnc3c(n2)[nH]c2ccc(S(=O)(=O)N4CCCCC4)cc23)cc1	none (no result: POLB inh, POLH inh, TDP1 block)
CCCCCC1OC1C/C=C\C/C=C\C/C=C\CCCC(=O)O (stereo not drawn)	none (no result: Pol iota inh, POLB inh, POLH inh)
O=Cc1cn(-c2ccccc2)nc1-c1cc2cc(O)ccc2oc1=O	POLK inh inconclusive, Pol iota inh 22.4µM, POLB inh 56.2µM, POLH inh inconclusive | POLI cherry-pick inconclusive
Cc1ccc(-c2cc(C(=O)Nc3ccc(S(=O)(=O)N4CC(C)OC(C)C4)cc3)[nH]n2)c(O)c1 (stereo not drawn)	POLK inh inconclusive, Pol iota inh 39.8µM, POLB inh 17.8µM | POLI cherry-pick 75.2
CCCCCCCCCCCCCCCCCC(=O)OCC(O)CO (stereo not drawn)	none (no result: Pol iota inh, POLB inh, POLH inh)
COc1ccc(-c2noc(-c3ccccc3-c3ccccc3)n2)cc1	none
Cc1ccc(N2C(=O)[C@@H]3[C@H](C2=O)C2c4ccccc4C=CN2[C@@H]3C(=O)c2ccco2)cc1 (stereo partly drawn)	Pol iota inh inconclusive, POLH inh inconclusive
COc1ccc(-n2nc3ccc(NC(=O)c4cccc(OCCC(C)C)c4)cc3n2)cc1	none
Cc1ccc(NS(=O)(=O)c2cc3c(cc2/C=C/c2ccccc2)NC(=O)CO3)cc1C	none (no result: POLK inh, Pol iota inh, POLB inh, POLH inh)
Cc1ccc(C)c(NC(=O)Cn2cc(C(=O)c3ccco3)c3ccccc32)c1	Pol iota inh inconclusive, POLB inh inconclusive, POLH inh inconclusive
CCOc1cc(/C=N/NC(=O)c2nnn(-c3nonc3N)c2C)ccc1OCc1ccc(C)cc1	POLH inh 10µM (no result: POLK inh, Pol iota inh, POLB inh, TDP1 block) | POLI cherry-pick 24
CCCCn1c(N)c(-c2nc3ccccc3o2)c2c([N+](=O)[O-])nn(C)c(=O)c21	Pol iota inh inconclusive, POLB inh inconclusive, POLH inh inconclusive | POLI cherry-pick 42.3
O=C(Cc1cccc2ccccc12)NN1C(=O)CSC1=S	Pol iota inh inconclusive
CC(C)N1CCc2c(sc(NC(=O)C3CC3)c2-c2nc3ccccc3s2)C1	none (no result: POLK inh, Pol iota inh, POLB inh, POLH inh, TDP1 block) | POLI cherry-pick 42
COc1ccc(NC(=O)c2ccc(N3C(=O)C4CC=C(Cl)CC4C3=O)cc2)cc1 (stereo not drawn)	Pol iota inh inconclusive, POLB inh inconclusive (no result: TDP1 block)
CC(C)Oc1ccc(-c2nc3c(C#N)c[nH]n3c2NC2CCCCC2)cc1	POLB inh inconclusive
CC1=C(c2ccc(C(C)C)cc2)S(=O)(=O)N=C1N1CCN(c2ccccc2F)CC1	POLB inh inconclusive
Cc1ccc(C(=O)O/N=C(\N)c2ccccn2)c(C)c1	none | TbPGK inh 7.3µM
CCN(CC)c1ccc(C(=C2C=CC(=[N+](CC)CC)C=C2)c2ccccc2)cc1	none (no result: POLB inh)
Cc1occc1C(=O)O/N=C(\N)c1ccccc1	none (no result: TDP1 block) | TbPGK inh 18µM
CC(C)CSC1=NSC2=NC(=O)/C(=C\c3cccs3)C(=N)N12	POLH inh inconclusive
O=C(CCN1C(=O)/C(=C/c2ccc3c(c2)OCO3)SC1=S)Nc1ccc(C(=O)O)cc1	Pol iota inh inconclusive, POLB inh inconclusive, POLH inh inconclusive (no result: TDP1 block) | POLI cherry-pick 75.2
CCOc1ccc(/C=C2\SC(=S)N(CCC(=O)Nc3cccc(C(=O)O)c3)C2=O)cc1	Pol iota inh inconclusive, POLH inh 44.7µM (no result: TDP1 block) | POLI cherry-pick 75.2
N=C1/C(=C/c2cccn2-c2ccc([N+](=O)[O-])cc2)C(=O)N=C2SC=CN12	Pol iota inh inconclusive, POLB inh inconclusive, POLH inh inconclusive
Cc1occc1C(=O)N/N=C/c1ccc(N(C)C)cc1	none | TbPGK inh 10µM
O=C1C=CC(=O)c2c(O)c(CO)c(CO)c(O)c21	POLK inh 3.55µM, Pol iota inh 3.16µM, POLH inh 1µM (no result: POLB inh, TDP1 block) | TbPGK inh 8.19µM
CCC(C)[C@H]1CNCCN1CCc1cccc2ccccc12 (stereo partly drawn)	Pol iota inh inconclusive, TDP1 block inconclusive (no result: POLB inh) | TbPGK inh inconclusive
O=S(=O)(Nc1ccc(Cl)cc1)c1cccc(S(=O)(=O)c2ccc(Cl)c(Cl)c2)c1	none
O=S(=O)(Nc1cc(Sc2cccc3cccnc23)c(O)c2ccccc12)c1ccc(F)cc1	Pol iota inh inconclusive
Cc1cccc(-c2cc3nc(C)cc(C)n3n2)c1	none
O=Cc1cn(-c2ccccc2)nc1-c1cc2c(ccc3ccccc32)oc1=O	POLH inh inconclusive
NS(=O)(=O)c1ccc(NC(=O)/C=C/c2ccco2)cc1	POLK inh 50µM, Pol iota inh 18µM, POLB inh 25µM, POLH inh 20µM, TDP1 block inconclusive | TbPGK inh 8.2µM
COc1ccc(C2Nc3ccccc3C(=O)N2Cc2ccccc2)cc1OCc1ccc(NC(C)=O)cc1 (stereo not drawn)	none (no result: POLK inh, Pol iota inh, POLB inh, POLH inh)
O=C(NCc1ccc(Cl)cc1)C1CCN(S(=O)(=O)c2cc([N+](=O)[O-])ccc2Cl)CC1	none
CC[n+]1c(/C=C/c2c[nH]c3ccccc23)ccc2cc(C)ccc21	POLK inh 79µM, Pol iota inh inconclusive, POLB inh 20µM, POLH inh inconclusive | POLI cherry-pick inconclusive
COc1ccc(C(=O)c2cn(CC(=O)Nc3ccc4c(c3)OCO4)c3ccc(OC)cc3c2=O)cc1	POLH inh inconclusive
O=C1Nc2ccccc2C1=Nc1ccc(S(=O)(=O)Nc2nccs2)cc1	POLK inh inconclusive, Pol iota inh 8.9µM, POLH inh 20µM | TbPGK inh 18µM
Fc1cccc(/C=N/Nc2nccnc2Cl)c1	none | TbPGK inh 16.3µM
Cc1ccc(NC(=O)c2sccc2C)nc1	none | TbPGK inh 13µM
COc1ccc(C(=O)NNC(=O)c2ccccn2)cc1	none | TbPGK inh 5.17µM
O=C(OCCC12CC3CC(CC(C3)C1)C2)c1ccc(NCc2cc(O)ccc2O)cc1	POLK inh 79.4µM, Pol iota inh 79.4µM, POLH inh inconclusive (no result: POLB inh, TDP1 block) | TbPGK inh 16.3µM
CC(C)(C)OC(=O)Cc1nnc(-c2cc3ccccc3[nH]2)o1	none (no result: POLK inh, Pol iota inh, POLB inh, POLH inh)
COc1ccc(OC)c(NC(=O)Cn2c(=O)cc(-c3ccccc3)c3c(C)nn(C)c32)c1	POLB inh inconclusive, POLH inh inconclusive | POLI cherry-pick 47
